From PubChem BioAssay
Active and inactive are the calls of the source.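 Rule for the calls, unless noted: active = compounds lowering colon cancer cell viability after pretreatment blocking the GSK3B kinase; inactive = the rest.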

Columns and labels:
[1] = stimulators of insulin release from INS-1E, primary screen, cell-based, 5 mM glucose, NPC library (AID 1117329;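 active = compound raises insulin release from rat beta cells at 5 mM glucose, no numeric limit stated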); conditions: rat INS-1E insulin secretion, at 10 µM, stronger effect = higher value
[2] = growth inhibition of GSK3B-pretreated HCT116 cells – cell-based, CellTiter-Glo, 0.2 to 20 µM (AID 1117336); conditions: HCT116 viability after GSK3B inhibitor, at 20 µM, stronger effect = higher value
[3] = inhibition of endothelial tube formation, primary screen, imaging, VEGF stimulated, CD31 staining, tube area, NPC library (AID 1117340;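 active = compound that reduces growth-factor-driven endothelial tube area in a mixed cell culture, no cutoff stated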); conditions: VEGF-stimulated ADSC/ECFC co-culture, at 10 µM, stronger effect = higher value
[4] = glucagon-like peptide 1 release enhancers, primary assay, NCI-H716 cell line, NPC library (AID 1117341;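 active = compound raises GLP1 secretion from the human gut endocrine cells, with no numeric limit stated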); conditions: NCI-H716 cells, at 10 µM, stronger effect = higher value
[5] = HCT116 colon cancer cell growth inhibition, primary screen, CellTiter-Glo luminescence, NPC library (AID 1117342;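 active = compounds that lower survival of HCT116 colon cancer cells in the luminescence readout, no numeric limit stated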); conditions: at 20 µM (top of the series)
[6] = CellTiter-Glo luminescent readout of SW480 viability loss, NPC library primary (AID 1117343;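 active = compounds that lower viability of the colon cancer cells in the luminescence readout, with no numeric limit stated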); conditions: CellTiter-Glo luminescence; at 20 µM (top of the series)
[7] = decreased DLD-1 cellular survival, CellTiter-Glo luminescent readout, NPC compound collection, primary HTS (AID 1117346;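 active = compounds that lower survival of DLD-1 colon cancer cells in the luminescence readout, no cutoff given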); conditions: DLD-1 viability, CellTiter-Glo luminescence; at 20 µM (top of the series)
[8] = target: 6-phosphogluconate dehydrogenase, decarboxylating (Homo sapiens) (UniProt P52209); experiment: 6PGD enzyme inhibitors, primary screen, biochemical, human, recombinant enzyme, NADPH absorbance (AID 1159550;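 active = at least 20% inhibition of 6-phosphogluconate dehydrogenase activity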); conditions: recombinant 6PGD, NADPH absorbance 341 nm; at 10 µM; stronger effect = higher value
6-phosphogluconate dehydrogenase, decarboxylating (Homo sapiens), sequence (P52209 whole entry, looked up): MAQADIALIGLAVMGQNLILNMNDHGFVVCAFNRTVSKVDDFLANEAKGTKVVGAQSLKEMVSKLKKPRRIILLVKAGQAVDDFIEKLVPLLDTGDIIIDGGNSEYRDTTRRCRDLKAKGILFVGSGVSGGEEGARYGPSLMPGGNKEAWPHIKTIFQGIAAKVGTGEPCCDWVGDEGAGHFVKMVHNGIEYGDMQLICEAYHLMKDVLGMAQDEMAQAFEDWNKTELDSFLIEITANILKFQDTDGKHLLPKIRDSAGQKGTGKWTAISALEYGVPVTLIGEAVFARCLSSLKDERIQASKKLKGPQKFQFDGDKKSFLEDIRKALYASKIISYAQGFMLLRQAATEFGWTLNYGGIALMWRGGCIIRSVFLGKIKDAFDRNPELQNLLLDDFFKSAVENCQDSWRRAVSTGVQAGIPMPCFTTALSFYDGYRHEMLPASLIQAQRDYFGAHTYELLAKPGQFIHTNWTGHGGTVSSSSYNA

[9] = differential killing of epithelial or mesenchymal cells, primary screen, imaging, PC-3E GFP, TEM4-18 mCherry, co-culture (AID 1345086;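 active = compounds killing one labelled cell type while sparing the other, by normalised counts and ratio limits, not self-fluorescent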;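 for all read-outs here: cells exposed to compound for 72 h before imaging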;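 for red/green cell ratio (normalised): normalised mesenchymal count divided by normalised epithelial count so high means epithelial killing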); conditions: imaging cell counts, at 1 µM; for red/green cell ratio (normalised): actives lie on both sides, counts scaled to control wells, 1 = unselective
[10] = measured here: epithelial PC-3E GFP cell survival
[11] = measured here: mesenchymal TEM4-18 mCherry cell survival

SMILES: Cn1c([N+](=O)[O-])cnc1COC(N)=O
- insulin secretion stimulation [1]: -4.5% (inactive)
- viability decrease [2]: -8.4% (inactive)
- tube area decrease [3]: 6.2% (inactive)
- GLP1 secretion stimulation [4]: 0.7% (inactive)
- inhibition of viability [5]: -2.4% (inactive)
- viability decrease (inhibition) [6]: -4.9% (inactive)
- viability decrease (inhibition) [7]: -13.8% (inactive)
- inhibition [8]: -20.2% (inactive)
- red/green cell ratio (normalised) [9]: 1 (inactive)
- normalised cell number [9, 10]: 1.01
- normalised cell number [9, 11]: 1.01

SMILES: CO/N=C1\CN(c2nc3c(cc2F)c(=O)c(C(=O)O)cn3C2CC2)CC1CN (centres undefined)
- insulin secretion stimulation [1]: 3% (inactive)
- viability decrease [2]: -23.6% (inactive)
- tube area decrease [3]: -6.9% (inactive)
- GLP1 secretion stimulation [4]: 1.1% (inactive)
- inhibition of viability [5]: -15% (inactive)
- viability decrease (inhibition) [6]: -14.7% (inactive)
- viability decrease (inhibition) [7]: -7.2% (inactive)
- inhibition [8]: 2.88% (inactive)
- red/green cell ratio (normalised) [9]: 0.94 (inactive)
- normalised cell number [9, 10]: 1.32
- normalised cell number [9, 11]: 1.24

SMILES: CC(=O)NO
- insulin secretion stimulation [1]: 5.1% (inactive)
- viability decrease [2]: 30.9% (inactive)
- tube area decrease [3]: 11.1% (inactive)
- GLP1 secretion stimulation [4]: 10.8% (active)
- inhibition of viability [5]: 10.6% (inactive)
- viability decrease (inhibition) [6]: 69.2% (active)
- viability decrease (inhibition) [7]: 56% (active)
- inhibition [8]: -9.51% (inactive)
- red/green cell ratio (normalised) [9]: 1.09 (inactive)
- normalised cell number [9, 10]: 1.08
- normalised cell number [9, 11]: 1.18

SMILES: Nc1ccc(S(=O)(=O)Nc2cnc3ccccc3n2)cc1
- insulin secretion stimulation [1]: 1.2% (inactive)
- viability decrease [2]: 21% (inactive)
- tube area decrease [3]: -18.5% (inactive)
- GLP1 secretion stimulation [4]: 4.1% (inactive)
- inhibition of viability [5]: 0.93% (inactive)
- viability decrease (inhibition) [6]: -1% (inactive)
- viability decrease (inhibition) [7]: -9.7% (inactive)
- inhibition [8]: 10.4% (inactive)
- red/green cell ratio (normalised) [9]: 1.03 (inactive)
- normalised cell number [9, 10]: 1.09
- normalised cell number [9, 11]: 1.11

SMILES: Cc1c(NC(C)C)c(=O)n(-c2ccccc2)n1C
- insulin secretion stimulation [1]: 0.4% (inactive)
- viability decrease [2]: 3.8% (inactive)
- tube area decrease [3]: 4% (inactive)
- GLP1 secretion stimulation [4]: -0.1% (active)
- inhibition of viability [5]: -11% (inactive)
- viability decrease (inhibition) [6]: -10% (inactive)
- viability decrease (inhibition) [7]: -1.3% (inactive)
- inhibition [8]: 16.7% (inactive)
- red/green cell ratio (normalised) [9]: 0.88 (inactive)
- normalised cell number [9, 10]: 0.91
- normalised cell number [9, 11]: 0.8

SMILES: NCCCC[C@H](N[C@@H](CCc1ccccc1)C(=O)O)C(=O)N1CCC[C@H]1C(=O)O
- insulin secretion stimulation [1]: -0.8% (inactive)
- viability decrease [2]: -3.9% (inactive)
- tube area decrease [3]: -7.9% (inactive)
- GLP1 secretion stimulation [4]: 0.3% (inactive)
- inhibition of viability [5]: -5.23% (inactive)
- viability decrease (inhibition) [6]: 9.9% (inactive)
- viability decrease (inhibition) [7]: -8% (inactive)
- inhibition [8]: -2.78% (inactive)
- red/green cell ratio (normalised) [9]: 1.65 (inactive)
- normalised cell number [9, 10]: 0.22
- normalised cell number [9, 11]: 0.36

SMILES: Cc1cc(NC(=O)C2=C(O)c3ccccc3S(=O)(=O)N2C)no1
- insulin secretion stimulation [1]: -1.3% (inactive)
- viability decrease [2]: -24.5% (inactive)
- tube area decrease [3]: 14.8% (inactive)
- GLP1 secretion stimulation [4]: -2.4% (inactive)
- inhibition of viability [5]: 4.6% (inactive)
- viability decrease (inhibition) [6]: -6% (inactive)
- viability decrease (inhibition) [7]: -7.2% (inactive)
- inhibition [8]: 0.485% (inactive)
- red/green cell ratio (normalised) [9]: 0.87 (inactive)
- normalised cell number [9, 10]: 0.97
- normalised cell number [9, 11]: 0.84

SMILES: CCN(CC)CCNC(=O)c1ccc(NC(C)=O)cc1
- insulin secretion stimulation [1]: 0.3% (inactive)
- viability decrease [2]: 23% (inactive)
- tube area decrease [3]: 23.1% (inactive)
- GLP1 secretion stimulation [4]: 1.6% (inactive)
- inhibition of viability [5]: 18.3% (inactive)
- viability decrease (inhibition) [6]: 25.6% (inactive)
- viability decrease (inhibition) [7]: 19.5% (inactive)
- inhibition [8]: 3.51% (inactive)
- red/green cell ratio (normalised) [9]: 1.26 (inactive)
- normalised cell number [9, 10]: 0.89
- normalised cell number [9, 11]: 1.13

SMILES: CN1CCOC(c2ccccc2)c2ccccc2C1 (centres undefined)
- insulin secretion stimulation [1]: 1.8% (inactive)
- viability decrease [2]: -52.9% (inactive)
- tube area decrease [3]: 0.9% (inactive)
- GLP1 secretion stimulation [4]: 4% (inactive)
- inhibition of viability [5]: 12.4% (inactive)
- viability decrease (inhibition) [6]: 40.1% (inactive)
- viability decrease (inhibition) [7]: -7.2% (inactive)
- inhibition [8]: 5.09% (inactive)
- red/green cell ratio (normalised) [9]: 1.19 (inactive)
- normalised cell number [9, 10]: 0.43
- normalised cell number [9, 11]: 0.51

SMILES: O=C(O)c1ccccc1OP(=O)(O)O
- insulin secretion stimulation [1]: 0.8% (inactive)
- viability decrease [2]: -21.3% (inactive)
- tube area decrease [3]: -18.8% (inactive)
- GLP1 secretion stimulation [4]: 1.7% (inactive)
- inhibition of viability [5]: 1.07% (inactive)
- viability decrease (inhibition) [6]: 6.6% (inactive)
- viability decrease (inhibition) [7]: -7.1% (inactive)
- inhibition [8]: -2.26% (inactive)
- red/green cell ratio (normalised) [9]: 0.9 (inactive)
- normalised cell number [9, 10]: 1.17
- normalised cell number [9, 11]: 1.05

SMILES: CCOc1ccc(Cc2nccc3cc(OCC)c(OCC)cc23)cc1OCC
- insulin secretion stimulation [1]: 1.2% (inactive)
- viability decrease [2]: -83% (inactive)
- tube area decrease [3]: 39.2% (inactive)
- GLP1 secretion stimulation [4]: 4.1% (inactive)
- inhibition of viability [5]: 69.1% (active)
- viability decrease (inhibition) [6]: 97.9% (active)
- viability decrease (inhibition) [7]: 62.3% (active)
- inhibition [8]: -5.46% (inactive)
- red/green cell ratio (normalised) [9]: 0.88 (inactive)
- normalised cell number [9, 10]: 1
- normalised cell number [9, 11]: 0.88

SMILES: C[C@](N)(Cc1ccc(O)cc1)C(=O)O
- insulin secretion stimulation [1]: -0.1% (inactive)
- viability decrease [2]: 0.3% (inactive)
- tube area decrease [3]: -8.2% (inactive)
- GLP1 secretion stimulation [4]: 1.3% (inactive)
- inhibition of viability [5]: -15.1% (inactive)
- viability decrease (inhibition) [6]: 42.1% (inactive)
- viability decrease (inhibition) [7]: -1.1% (inactive)
- inhibition [8]: -7.56% (inactive)
- red/green cell ratio (normalised) [9]: 0.89 (inactive)
- normalised cell number [9, 10]: 1.18
- normalised cell number [9, 11]: 1.05

SMILES: CCCCCC(C)N (centres undefined)
- insulin secretion stimulation [1]: 3.3% (inactive)
- viability decrease [2]: 11.8% (inactive)
- tube area decrease [3]: 4.3% (inactive)
- GLP1 secretion stimulation [4]: 0% (inactive)
- inhibition of viability [5]: -3.73% (inactive)
- viability decrease (inhibition) [6]: -37.6% (inactive)
- viability decrease (inhibition) [7]: 1.5% (inactive)
- inhibition [8]: -7.17% (inactive)
- red/green cell ratio (normalised) [9]: 1.26 (inactive)
- normalised cell number [9, 10]: 0.94
- normalised cell number [9, 11]: 1.18

SMILES: O=C(OCC(O)CO)c1ccccc1Nc1ccnc2cc(Cl)ccc12 (centres undefined)
- insulin secretion stimulation [1]: 6.1% (inactive)
- viability decrease [2]: 53.3% (active)
- tube area decrease [3]: -3.6% (inactive)
- GLP1 secretion stimulation [4]: -2.3% (inactive)
- inhibition of viability [5]: 38.5% (inactive)
- viability decrease (inhibition) [6]: 53.8% (active)
- viability decrease (inhibition) [7]: 6.3% (inactive)
- inhibition [8]: 11.2% (inactive)
- red/green cell ratio (normalised) [9]: 0.94 (inactive)
- normalised cell number [9, 10]: 0.84
- normalised cell number [9, 11]: 0.79
